Screens deposited in PubChem by National Center for Advancing Translational Sciences (NCATS).
Only some compounds are listed: those with a hit (about 6.2% of all), similar ones and a draw of the others.
HT1080NT lethal – kills 2HG-producing HT-1080-NT fibrosarcoma cells. HT-1080-NT fibrosarcoma viability, CellTiter-Glo ATP luminescence, 48 h. Potency, µM (doses to about 46.1 µM), without a hit: top-dose activity, negative = less viability, hits mostly cytotoxic. 1.6% of 360,000 active. AID 686970;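 also: NT is the 2HG producing partner of a matched IDH1 knockdown line; 0% = DMSO-treated cells and -100% = media-only wells without cells; nearly all actives have a fitted effect of over 55% in size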
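Toxicity toward the 2HG-producing NT line was scored as %Activity, normalised to DMSO and no-cell wells, from CellTiter-Glo luminescence after 48 hours' treatment.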
S2 tox – cell viability loss in ATXN counter-screen; S2 cells (HEK-293 line with an ATXN2-luciferase reporter) viability, CellTiter-Fluor protease fluorescence, 24 h; Potency, µM (series often up to 56.7 µM), actives largely listed as cytotoxic; 0.49% of 400,000 active; AID 651635; also: nearly all actives have a fitted effect of over 40% in size
ATXN2 expr inh – inhibitors of ATXN2 expression | HEK-293 ATXN2-luciferase reporter, luminescence, 24 h | Potency, µM (highest dose often 57 µM), inactives show at the top dose activity change, negative = inhibition, usual class: inhibitors | 0.72% of 360,000 active; also: % is scaled to controls: 0 for no effect and ±100 for the full control effect; nearly all actives have a fitted effect of over 55% in size
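qHTS (up to 57 uM final) was run with 24 h compound exposure of reporter cells at 37 °C. Each well was multiplexed: SteadyGlo luminescence measured ATXN2-luciferase expression after a fluorogenic Gly-Phe-AFC viability readout (25 uM final).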
HT1080 IDH1KD tx – toxicity to HT-1080 IDH1 knockdown cells (counter line). HT-1080 IDH1 knockdown viability, ATP luminescence, 48 h. Potency, µM (top dose mostly 46.1 µM), for inactives: at the highest dose activity, negative = toxicity, actives largely listed as cytotoxic. 2% of 360,000 active. AID 686971;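 also: 0% = DMSO wells and -100% = cell-free medium wells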
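After a 2 h attachment period, IDH1KD HT-1080 cells took pin-transferred compound for 48 h at 37 °C; ATP-based luminescence after 10 min room-temperature reagent incubation reported viability.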
KB-V1 MDR tox – KB-V1 MDR subline cytotoxicity | KB-V1 MDR cells viability, CellTiter-Glo, 72 h | 3.4% of 400,000 active | Potency, µM (top dose mostly 46.1 µM), actives largely listed as cytotoxic; also: % is scaled to controls: 0 for no effect and ±100 for the full control effect; nearly all actives have a fitted effect of over 60% in size
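qHTS viability screen in drug-selected KB-V1 MDR cells: 72 h compound treatment at 37 degrees C, ATP luminescence end point.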
KB-3-1 tox – kills parental KB-3-1 adenocarcinoma cells; AID 1347075; Potency, µM (top dose mostly 46.1 µM), most hits filed as cytotoxic; KB-3-1 viability, CellTiter-Glo ATP luminescence, 72 h; 1.4% of 400,000 active; also: % is scaled to controls: 0 for no effect and ±100 for the full control effect; nearly all actives have a fitted effect of over 60% in size
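Cytotoxicity in the drug-sensitive parental line KB-3-1 was scored as loss of CellTiter-Glo luminescence following 72 h incubation with compound. Values come from curve fitting of normalized concentration-response data.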
Starred values were filed as active, the others as inactive; i = inactive; ? = inconclusive; . = no result shown; ! = not confirmed by another sample; [ ] = remark or other dose. Calls follow the shape of the dose curve; as a rule, active = well fitted curve in the direction sought with a large enough effect; inconclusive = small, poorly fitted or top-dose-only effect, or another doubt; inactive = no such curve, though single readings can be large; an effect the other way counts as inactive or inconclusive. Potency is read from the fitted curve at half-maximal effect.

SMILES	HT1080NT lethal	S2 tox	ATXN2 expr inh	HT1080 IDH1KD tx	KB-V1 MDR tox	KB-3-1 tox
Cc1c(C(=O)NCc2ccc3c(c2)OCCO3)sc(=O)n1Cc1cccc(C(F)(F)F)c1	-26%	i	-36%	?	7.3µM*	?
CCCCSc1ncnc2c1c(-c1ccccc1)cn2-c1cccc(F)c1	.	i	1%	.	i	i
CCCC1=C(C(=O)OCC)C(c2ccc(N(C)C)cc2)n2ncnc2N1 (stereo unspecified)	-14%	?	4%	-23%	18µM*	?
COCCNC(=O)/C(C#N)=C/c1cc(Br)c(O)c(OC)c1	2%	?	3%	3%	i	i
O=C(C1CCCCC1)N1CCC(c2nc3c(nnn3Cc3ccccc3Cl)c(=O)[nH]2)CC1	-9%	i	-2%	-1%	i	i
COCCN1C(=O)/C(=C/c2ccc(OCc3ccc(C(=O)O)cc3)c(OC)c2)SC1=Nc1ccccc1	-22%	i	-1%	-17%	21µM*	i
Cc1cc(NC(=O)CN(C)S(=O)(=O)c2ccc3c(c2)CCC(=O)N3)ccc1Br	.	?	-2%	.	?	?
CCCCOC(=O)CSc1nnc(-c2cc(OC)c(OC)c(OC)c2)o1	11%	i	0%	2%	i	i
CCc1cccc(CC)c1NC(=O)CN1C2CCCC1CC(NC(=O)Nc1cccc(OC)c1)C2 (stereo unspecified)	?	i	3%	?	21µM*	?
CCOc1ccc(S(=O)(=O)Nc2cccc(OC)c2)cc1	?	i	-12%	10µM*	?	i
CCNC(=O)C1CCN(c2nc3ccccc3nc2C(F)(F)F)CC1	.	i	8%	.	i	i
CC1(C)Cc2cccc(OCC(=O)Nc3ccccc3N3CCOCC3)c2O1	11%	i	-7%	8%	3.7µM*	i
C[N+]1(CC2COC(c3ccccc3)(c3ccccc3)O2)CCCCC1 (stereo unspecified)	.	i	-1%[25.6 µM]	.	.	.
Cc1ccc(OCc2cc(C(=O)N3CCCCCCC3)no2)cc1C	5%	i	18%	1%	i	i
Cc1c(S(=O)(=O)c2cccc(Cl)c2)nnn1-c1cccc(C(F)(F)F)c1	.	i	-14%	.	i	i
CCOc1cccc(C2C(C(=O)c3ccc(C)o3)=C(O)C(=O)N2Cc2ccncc2)c1 (stereo unspecified)	2%	i	2%	-5%	i	i
CCc1nnc(NC(=O)CSc2nnc(C)n2-c2ccc(C)cc2)s1	8%	i	2%	5%	21µM*	i
COC1(OC)C(/C=C/c2ccc(Cl)cc2)C(C#N)(C#N)C1(OC)OC (stereo unspecified)	-23%	.	?	21µM*	?	?
COc1ccc(NS(=O)(=O)c2cc(C(=O)O)ccc2C)cc1	-26%	i	1%	2%[9.24 µM]	i	i
CCCCCCCCCCCCCCCC[n+]1ccc(/C=C/c2c[nH]c3ccccc23)cc1	.	.	.	.	?	12µM*
CCOc1cc(CNC(=O)Cn2c(-c3cccs3)cc3cc(F)ccc32)ccc1OC	.	?	-16%	.	12µM*	i
CCOC(=O)c1ccc(O)cc1	.	i	17%	.	.	.
COc1cc(=O)n2c(c1C(=O)NC(C)c1ccco1)CCN(CC=C(C)C)CC2 (stereo unspecified)	.	i	.	.	.	.
NC(=O)c1cnn2c(C(F)(F)F)cc(-c3ccc(F)cc3)nc12	-10%	i	-6%	0%	13µM*	i
Cc1nn(Cc2ccccc2)c(C)c1NC(=O)c1cc(-c2cccs2)on1	-2%	i	-15%	?	4.1µM*	i
SMILES	HT1080NT lethal	S2 tox	ATXN2 expr inh	HT1080 IDH1KD tx	KB-V1 MDR tox	KB-3-1 tox
CN1CCN(CCCC(=O)c2ccc(C3CCCC3)cc2)CC1	?	i	-24%	33µM*	i	?
CCOc1ccc(NC(=O)CN2C(=O)C3(SCC(=O)N3c3ccc(F)cc3)c3ccccc32)cc1 (stereo unspecified)	.	i	-19%	.	i	i
CCC(=O)Nc1sc2c(c1C(N)=O)CCN(C(C)=O)C2	6%	i	0%	6%	i	i
CN(C)CCSc1nc(-c2ccccc2)nc2c1COC(C)(C)C2	?	i	-21%	?	10µM*	i
CN(C)CCNC(=O)C1CCN(Cc2cc3ccccc3n2Cc2ccccc2)CC1	.	.	22µM*	.	?	i
COc1ccc(NS(=O)(=O)c2cc(OC)ccc2NC(=O)c2cc(C)oc2C)cc1	5.8µM*	?	-20%	5.8µM*	?	?
O=C(CN1C2CCCC1CC(NC(=O)c1ccccc1)C2)Nc1nccs1 (stereo unspecified)	11%	i	-5%	0%	2.3µM*	i
O=C(NCC(c1cccnc1)N1CCN(c2ccccc2)CC1)OCc1ccccc1 (stereo unspecified)	11%	i	-2%	3%	2.6µM*	i
Cc1cccc(OCCNc2cc(N3CCN(CCO)CC3)ccc2[N+](=O)[O-])c1	-4%	?	-18%	-9%	18µM*	i
O=C(Nc1ccc(S(=O)(=O)N2CCCCC2)cc1)C1CCCN(C(=O)c2ccc(Cl)cc2)C1 (stereo unspecified)	-8%	i	-20%	-10%	i	9.2µM*
CN1N/C(=C\c2ccccc2)N=C2C(=O)N(C)C(=O)N=C21	.	.	.	.	i	i
CCC(=O)NC(c1ccc(C)cc1)c1cc([N+](=O)[O-])c2cccnc2c1O (stereo unspecified)	16µM*	i	?	13µM*	i	?
CCCN1CCN(C(=O)Cn2c(-c3cccs3)cc3ccccc32)CC1	.	i	2%	.	i	i
CCCCNC(=O)C[C@@H]1C[C@@]2(C(=O)OC)CC(C)(C)CC=C2N(Cc2ccc3c(c2)OCO3)C1=O	-19%	.	.	-15%	?	i
O=C(C[N+]12CCCc3cccc(c31)CCC2)c1ccc2ccccc2c1	.	.	.	.	i	?
O=C(NC(c1ccco1)c1cc(Cl)c2cccnc2c1O)c1ccc(Cl)cc1 (stereo unspecified)	.	.	.	.	i	i
O=C(NCC1CCN(c2ccc(S(=O)(=O)N3CCOCC3)cc2)CC1)Nc1ccccc1	-1%	i	-15%	-3%	i	i
COc1ccccc1CNc1ncnc2c1cnn2-c1ccc(C)cc1	.	?	5%	.	i	i
O=C1NC[C@H](c2ccccc2)OC(=O)[C@@H](Cc2ccc(F)cc2)C/C=C\C[C@H]1CC(=O)N(CCO)Cc1ccccc1	?	?	-20%	?	i	i
N=c1c2c(-c3ccccc3)c(-c3ccccc3)n(Cc3ccccc3)c2ncn1CCO	-22%	8.9µM*	?	?	18µM*	i
